Bioassay records from PubChem.
KB-3-1 cytotox: KB-3-1 parental cell cytotoxicity; KB-3-1 viability, CellTiter-Glo ATP luminescence, 72 h; Potency, µM (top dose mostly 46.1 µM), usual class: cytotoxic; hit rate 1.4% among 400,000; AID 1347075; also: potency is read from the fitted curve at half-maximal effect; nearly all actives have a fitted effect of over 60% in size
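Using CellTiter-Glo luminescence, growth of non-resistant KB-3-1 adenocarcinoma cells is assessed 72 h after pin-tool compound addition at 37 °C. Normalized responses across the concentration series yield fitted curves.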
IL1B secr inh: inflammasome signaling inhibition, IL-1 beta readout; THP-1 LPS/ATP IL-1B secretion, AlphaLISA, 16 h; stronger effect = lower value; activity change, % at 57.5 µM; hit rate 4.7% among 360,000; in the data active = activity change below about -50%; inconclusive = mostly about -30% to -49%
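Secreted IL-1B measured by AlphaLISA bead assay after 16 h compound exposure of THP-1 cells; compounds (final up to 57.5 uM) added 1 h before LPS (250 ng/mL) and ATP (1.25 mM) stimulation; lower signal means less secretion.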
KB-V1 cytotox: KB-V1 MDR subline cytotoxicity | KB-V1 MDR cells viability, CellTiter-Glo, 72 h | Potency, µM (series often up to 46.1 µM), actives largely listed as cytotoxic | hit rate 3.4% among 400,000 | AID 1347076; also: potency is read from the fitted curve at half-maximal effect; nearly all actives have a fitted effect of over 60% in size
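qHTS viability screen in drug-selected KB-V1 MDR cells: 72 h compound treatment at 37 degrees C, ATP luminescence end point.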
HT1080 IDH1KD tx: kills HT-1080 cells with IDH1 knockdown. HT-1080 IDH1 knockdown viability, ATP luminescence, 48 h. Potency, µM (series often up to 46.1 µM), without a hit: top-dose activity, negative = toxicity, hits mostly cytotoxic. hit rate 2% among 360,000. AID 686971;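 also: potency is read from the fitted curve at half-maximal effect; 0% = DMSO wells and -100% = cell-free medium wells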
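% activity derives from luminescence (CellTiter-Glo), normalised to DMSO and no-cell wells. HT-1080-IDH1KD cells, 750/well, had 48 h compound exposure at 37 °C.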
HT1080-NT tox: kills 2HG-producing HT-1080-NT fibrosarcoma cells. hit rate 1.6% among 360,000. Potency, µM (highest dose often 46.1 µM), without a hit: at the top dose activity, negative = less viability, actives largely listed as cytotoxic. HT-1080-NT fibrosarcoma viability, CellTiter-Glo ATP luminescence, 48 h;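 also: NT is the 2HG producing partner of a matched IDH1 knockdown line; potency is read from the fitted curve at half-maximal effect; 0% = DMSO-treated cells and -100% = media-only wells without cells; nearly all actives have a fitted effect of over 55% in size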
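Compounds were tested in concentration-response format on HT-1080-NT cells for 48 hours at 37 degrees C. Cell viability came from CellTiter-Glo luminescence; curves were classified by r2, response magnitude and activity.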
* hit, by the source's call; i = inactive; ? = inconclusive; / = no result shown. Shown are actives, neighbours in structure and some others; about 8.8% of the full set was active somewhere. Unless noted, calls follow the shape of the dose curve; as a rule, active = well fitted curve in the direction sought with a large enough effect; inconclusive = small, poorly fitted or top-dose-only effect, or another doubt; inactive = no such curve, though single readings can be large; an effect the other way counts as inactive or inconclusive. Unless noted, % is scaled to controls: 0 for no effect and ±100 for the full control effect.

SMILES	KB-3-1 cytotox	IL1B secr inh	KB-V1 cytotox	HT1080 IDH1KD tx	HT1080-NT tox
O=C(NN=Cc1c(O)ccc2ccccc12)c1ccc2c(c1)OCO2	?	169.5	?	5.17µM*	5.8µM*
Cc1ccc(Cl)c(OCCCN(C)Cc2ccccc2)c1	i	-77.2*	i	-21.6%	?
CSCCC(NS(=O)(=O)c1ccc(Cl)cc1)C(=O)N1CCN(c2ccccc2)CC1 (stereo not drawn)	i	-3.2	14.6µM*	6.0%	1.4%
c1ccc(-c2ccccc2OCCCCN2CCCCCC2)cc1	i	-22.3	i	-8.0%	-2.3%
NC(=O)CC(NSc1ccccc1[N+](=O)[O-])C(=O)O (stereo not drawn)	i	-1.3	i	-6.8%	1.2%
O=S(=O)(/N=C(\Sc1ccccc1)c1ccccc1)c1ccc(Cl)cc1	i	-52.6*	i	-23.6%	0.8%
CCOC(=O)c1nnn(-c2ccccc2)c1C	i	-19.8	i	-8.1%	-6.3%
O=C(NCCC(=O)N1CCC2(CC1)NCCc1[nH]cnc12)c1cccc(Br)c1	i	-1.7	i	1.8%	15.2%
COc1ccc(S(=O)(=O)N2CCCC(C(=O)N3CCOCC3)C2)cc1OC (stereo not drawn)	i	11.9	i	19.7%	7.1%
Nc1[nH]c(C(=O)c2ccccc2)c(-c2ccccc2Br)c1C(=O)NCCc1ccc(Cl)cc1Cl	?	-10.7	i	8.9%	6.7%
Cc1c(C(=O)N2CCN(Cc3ccc4c(c3)OCO4)CC2)sc2ncnc(N3CCN(c4ccccc4)CC3)c12	i	-2.9	i	?	-0.4%
Cc1ccc(/C=N/NC(=O)NC2CCCCC2)o1	i	-15.2	i	-2.4%	-5.6%
Cc1ccc(C2N=C(Nc3nc4ccccc4o3)NC3=C2C(=O)CC(C)(C)C3)cc1 (stereo not drawn)	i	/	i	/	/
O=[N+]([O-])c1ccccc1/C=N/Nc1nc(N2CCCC2)nc(N2CCCC2)n1	i	17.1	?	-23.4%	-20.6%
CC1CCN(CCCCOc2ccccc2-c2ccccc2)CC1	?	-104.5*	?	?	?
Cn1c(SCc2ccc(Cl)cc2)nc(C(F)(F)F)cc1=O	?	-8.3	16.4µM*	-23.0%	3.3%
CCC(C)C(=O)OC1CCC=C2C=CC(C)C(CCC3CC(O)CC(=O)O3)C21 (stereo not drawn)	13µM*	67.5	18.4µM*	?	11.6µM*
COc1cccc(CCN2CCC(CNS(=O)(=O)c3cc(-c4cc(C)no4)ccc3OC)CC2)c1	?	-11.6	i	?	?
Cc1nc2c(-c3ccc(Cl)cc3)cnn2c(N)c1-c1ccc(F)cc1	i	?	i	15.7%	12.0%
COc1cc(NC(=O)c2ccc3c(c2)OCCO3)ccc1NC(=O)c1ccccc1Cl	i	-53.3*	i	-18.6%	-25.7%
O=[N+]([O-])c1ccccc1/C=N/N1CCN(c2ccc(Cl)cc2)CC1	?	-2.7	10.3µM*	25.7%	9.0%
COc1cccc(Cn2nnc(C(=O)Nc3cc(Cl)ccc3OC)c2N)c1	?	-2.2	i	?	-21.2%
CCCCCc1c(O)nc(SCCN2CCOCC2)[nH]c1=O	i	3.4	i	4.7%	5.9%
Cc1cccc(N2CCN(C(=O)c3cc(S(=O)(=O)N4CCOCC4)cn3C)CC2)c1C	i	?	i	-1.4%	0.0%
N#Cc1nc(Nc2cc(F)cc(F)c2)c2ncn(CC(F)F)c2n1	i	/	i	/	/
SMILES	KB-3-1 cytotox	IL1B secr inh	KB-V1 cytotox	HT1080 IDH1KD tx	HT1080-NT tox
CCc1ccccc1NC(=O)c1cnc2sc(N3CCOCC3)nn2c1=O	i	/	?	/	/
O=C1CCCc2c1[nH]c1ccc(Cl)cc21	?	21.9	?	-3.3%	1.5%
O=C(/C=C/c1ccccc1)NCc1ccco1	i	-18.5	i	13.8%	12.0%
CCn1c(=O)n(CC)c2cc(N3CCCC3)c(NC(=O)c3cccc(Cl)c3)cc21	i	-5.8	?	?	-21.1%
O=C(OC1CC2CC1[C@H]1CCCCN1C2=O)N1CCC(c2ccccc2)CC1 (stereo partly drawn)	i	22.9	i	-5.8%	-2.0%
N=c1c2c(-c3ccccc3)c(-c3ccccc3)n(Cc3ccco3)c2ncn1CCN1CCOCC1	?	-81.2*	?	?	?
CCc1ccc(NC(=O)CSC2=C(C#N)C(c3ccco3)C3=C(CCCC3=O)N2)cc1 (stereo not drawn)	?	-90.1*	?	?	-25.8%
c1cc(SC2CCCCC2)cc(-c2nc3cnccn3c2NC2CCCCC2)c1	?	-65.6*	?	?	?
COc1cccc(-c2cc(C(=O)Nc3cc(Cl)ccc3O)on2)c1	i	/	i	/	/
Cc1ccc2nc(SCC(=O)Nc3ccc(F)c([N+](=O)[O-])c3)[nH]c2c1	i	-64.5*	20.6µM*	-21.5%	-6.1%
COc1ccccc1-c1cc(C(F)(F)F)nc(S(=O)(=O)CCCC(=O)N2CCCCC2C)n1 (stereo not drawn)	?	-97.1*	i	23.1µM*	?
Cc1cccc(NC(=O)C2CCN(C(=O)N3CCOc4ccccc43)CC2)c1C	i	?	i	0.0%	10.7%
Oc1[nH]c2ccc(Br)cc2c1N=NC(=S)NCC1CCCO1 (stereo not drawn)	?	-5.5	i	-12.4%	-15.4%
O=C(CSC1=NCCN1)NC(c1ccccc1)c1ccccc1	i	-105.1*	i	?	?
COc1ccccc1/C=C1\SC(=S)N(CCC(=O)Nc2cccc(O)c2)C1=O	i	-24.9	i	-2.7%	-18.8%
Cc1cccn2c(=O)c(C=O)c(Cl)nc12	i	-96.2*	?	?	?
Cc1nc(N2CCN(c3ccccn3)CC2)c2c(C)c(C(=O)Nc3ccc(F)cc3Cl)sc2n1	?	?	?	0.0%	-0.3%
CN(C)CCCN(C(=O)c1ccc(S(=O)(=O)N2CCc3ccccc32)cc1)c1nc2ccc(F)cc2s1	i	-81.1*	i	?	-8.5%
O=C(CSC1=NCCN1)Nc1cccc([N+](=O)[O-])c1	i	-66.6*	i	-24.0%	-9.7%
Cc1ccc(NC(=O)CSc2[nH]c(=O)ncc2C)cc1	i	/	i	/	/
CC1CCN(S(=O)(=O)c2ccc(NC(=O)CNC3CCCCC3)cc2)CC1	i	-87.4*	?	-2.9%	-2.2%
CCOC(=O)C1(CCOc2ccccc2)CCN(Cc2cc(OC)c(O)c(OC)c2)CC1	i	0.0	i	-4.7%	-19.3%
